# Data from PubChem BioAssay AID504834 (National Center for Advancing Translational Sciences (NCATS), 2011).
# Hit rate of the full screen: of about 320,000 compounds, about 22,000 (6.9%) were called active. Where a call stands in place of a potency, no number is given. About 27% were inconclusive and are not listed. Calls follow the shape of the dose curve; as a rule, active = well fitted inhibition curve with a large enough effect; inconclusive = small, poorly fitted or top-dose-only effect, or another doubt; inactive = no such curve, though single readings can be large or run the other way. Many of the other results were omitted from the sample, so actives are more common in it than they were.
# Test: Primary qHTS for delayed death inhibitors of the malarial parasite plastid, 96 hour incubation
# Conditions: P. falciparum luciferase reporter growth; series mostly up to 28.7 µM
# Summary of the method: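 Infected RBCs, 2% Hct / 0.05% parasitemia final; luciferase-reporter P. falciparum; cpd 96 h, 37 C, 5% CO2; luciferase detection reagent; luminescence.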
# Potency is read from the fitted curve at half-maximal effect.
row,Structure (SMILES),Potency
1,COc1ccc(C(C(=O)NC2CCCC2)N(CCCO)C(=O)Cn2nnc(-c3ccc(C)o3)n2)cc1 (centres undefined),3.7 µM (active)
2,Cc1ccc(-n2nc(C)c(C(=O)O)c2-n2cccc2)cc1,inactive
3,CCn1cc(C(=O)NCc2ccc3c(c2)OCO3)c2cc(OC)c(OC)cc2c1=O,inactive
4,COCCN(C(=O)COC(=O)Cc1cccc(OC)c1)c1c(N)n(Cc2ccccc2)c(=O)[nH]c1=O,inactive
5,CCOC(=O)Cn1c(CN(Cc2ccccc2)Cc2ccccc2)nc2c1c(=O)[nH]c(=O)n2C,3.29 µM (active)
6,CCOc1ccc(/C=C/C(=O)N(CC)CC(=O)NCc2cccs2)cc1OC,inactive
7,COc1cccc(N2CC(NC(=O)c3ccc4ccccc4c3)CC2=O)c1 (centres undefined),inactive
8,NC(=O)c1nnsc1-c1ccc(-c2snnc2C(N)=O)cc1,inactive
9,CC(=O)N1CCN(C(=O)Nc2cccc(C(F)(F)F)c2)CC1,inactive
10,COc1ccc(-n2c(-c3ccccc3)nc3ccccc3c2=O)cc1,inactive
11,COCC1CCN(C(=O)c2ccc3oc(Cc4ccccc4)nc3c2)C1 (centres undefined),inactive
12,COc1ccccc1-n1c(CNC(=O)c2ccccc2)nnc1SCC(=O)Nc1nnc(C)s1,inactive
13,COc1ccc(C2/C=C\CN(S(=O)(=O)c3cccs3)CC(=O)N2Cc2ccc(F)cc2)cc1 (centres undefined),10.4 µM (active)
14,Cc1cc(C)cc(NC(=O)CCN2C(=O)c3ccccc3C2=O)c1,inactive
15,N#CC(C#N)=CN=c1ccn(Cc2ccc(Cl)cc2Cl)cc1,1.17 µM (active)
16,O=S(=O)(Cc1nnnn1-c1ccc(Br)cc1)c1ccc(F)cc1,inactive
17,N#C/C=C/N1CCN(Cc2ccc3c(c2)OCO3)CC1,inactive
18,CCOc1ccc2nc(Cl)c(C3CC(c4ccccc4)=NN3C(=O)c3cccs3)cc2c1 (centres undefined),8.28 µM (active)
19,Cc1ccc(-c2nn(C(C)(C)C)c3ncnc(N)c23)cc1,2.33 µM (active)
20,Cc1ccc(NC(=O)C2CCCN(S(=O)(=O)c3c(C)noc3C)C2)c(C)c1 (centres undefined),inactive
21,CN(CC(=O)Nc1cccc(F)c1)C(=O)C1CSC2(C)CCC(=O)N12 (centres undefined),inactive
22,CCC(C(=O)OCCN(CC)CC)c1ccccc1 (centres undefined),inactive

row,Structure (SMILES),Potency
1,Cc1cc(SCc2c(F)cccc2Cl)nc(=O)[nH]1,11.7 µM (active)
2,O=c1cc(N2CCCCC2)c(-c2ccccc2)nn1Cc1cccc(F)c1,11.7 µM (active)
3,Cc1ccc(-c2noc(-c3ccccc3C(=O)NCC3CCCO3)n2)cc1 (centres undefined),inactive
4,CN1CCN(c2ccc(NC(=O)c3ccccc3)cc2)CC1,inactive
5,Cc1c(NC(=O)Nc2ccccc2)cccc1[N+](=O)[O-],inactive
6,C=CC[n+]1c(-c2ccc(C)cc2)csc1NNC(=O)Nc1ccccc1,7.38 µM (active)
7,Cc1cccc(C)c1NC(=O)CS(=O)CC(=O)N1CCN(c2ccccc2)CC1 (centres undefined),inactive
8,Cc1ccc2c(C)c(C(=O)N(C)Cc3ccncn3)oc2c1C,inactive
9,Nc1c(C(=O)Nc2ccc3c(c2)OCCO3)nnn1Cc1ccccc1,inactive
10,O=c1[nH]n(-c2cccc(Cl)c2)c2ncccc12,inactive
11,CSc1cc(C)[nH]c(=O)n1,inactive
12,O=C(Nc1ccccc1N1CCOCC1)c1csc2c1CCCC2,10.4 µM (active)
13,O=C(Cc1ccc(S(=O)(=O)N2CCOCC2)s1)NCCC(c1ccccc1)c1ccccc1,7.38 µM (active)
14,O=C(Nc1ccccc1-c1nc2ccccc2[nH]c1=O)c1cccs1,inactive
15,C=CCNc1ncnc2ccc(Br)cc12,inactive
16,CCCNC(=O)N1CCC(c2ccc3c(c2)OCO3)CC1,inactive
17,O=C(O)c1cccc2c1C(=O)N(C1CCCC1)C2,inactive
18,Cc1c(CNCCc2ccccc2)c(C(=O)O)c(C)n1-c1ccccc1,inactive
19,CCC(C)NC(=O)C1c2ccccc2C(=O)N1Cc1ccccc1 (centres undefined),inactive
20,O=C1CC[C@H](O)CCN1[C@H](CSc1ccc(Br)cc1)Cc1ccccc1,inactive
21,CCN1C(=S)N[C@@H](c2cccc(C(F)(F)F)c2)C(C(=O)OC)=C1C,inactive
22,Cc1ccc2[nH]cc(CCNC(=O)C3CCCCC3)c2c1,inactive

row,Structure (SMILES),Potency
1,COc1ccc(CC(=O)NCC(=O)N/N=C/c2cc(Br)ccc2OC)cc1,inactive
2,COCCNC(=O)COc1ccccc1C,inactive
3,N#Cc1nc(Cc2cccc3ccccc23)oc1NCc1ccc2c(c1)OCO2,14.7 µM (active)
4,Cc1csc(NC(=S)Nc2cccc(Cl)c2)n1,inactive
5,CC(=O)Oc1ccccc1C1=NN(C(C)=O)C(c2ccccc2)C1 (centres undefined),inactive
6,C=CCOc1ccc(/C=C/C(=O)OCC(=O)NC(C)c2ccc(F)cc2)cc1 (centres undefined),inactive
7,C#Cc1ccc([C@@H]2C=C(C(=O)O)O[C@H](OCCCCO)C2)cc1,inactive
8,NC(=O)c1cc(-c2cccnc2)nc2ccc(Br)cc12,inactive
9,COc1ccccc1CNC(=O)C1CCN(S(=O)(=O)c2ccc3c(c2)CC(C)N3C(=O)C2CC2)CC1 (centres undefined),inactive
10,Cn1c(=O)c2c(nc(Br)n2CCSc2nc3ccccc3o2)n(C)c1=O,inactive
11,C=CCOc1ccccc1NC(=O)CN1C(=O)CNC1=O,inactive
12,O=C(Cc1cccs1)Nc1ccc([N+](=O)[O-])cc1,inactive
13,COc1ccc(-c2csc(N3CCN(Cc4ccc5c(c4)OCO5)CC3)n2)cc1,inactive
14,CCOC(=O)N1CCN(C(=O)c2ccc3c(=O)n(CCc4ccc(OC)c(OC)c4)c(=O)[nH]c3c2)CC1,2.62 µM (active)
15,COC(=O)C1(C)CC1(c1ccccc1)c1ccccc1 (centres undefined),inactive
16,COc1ccc(CCNC(=O)Cn2c(=O)n(CC3CCCO3)c(=O)c3ccccc32)cc1OC (centres undefined),inactive
17,CC(=O)Nc1ccc(S(=O)(=O)N2CCC(C(=O)N[C@@H](Cc3ccccc3)C(=O)O)CC2)cc1,inactive
18,COc1cc2c(cc1OC)C(C(=O)NCc1ccco1)C1c3ccccc3CCN1C2=O (centres undefined),3.29 µM (active)
19,Cc1cccc(OCC(=O)NC2CC(C)(C)NC(C)(C)C2)c1,inactive
20,CC(Sc1ncnc2c1cnn2-c1ccccc1)C(=O)Nc1ccc(N2CCOCC2)cc1 (centres undefined),inactive
21,C/C(=N\Nc1ccc(S(N)(=O)=O)cc1[N+](=O)[O-])c1cccs1,inactive
22,CCOc1ccc(N(C(=O)c2snc(C(N)=O)c2N)C(C(=O)NCC2CCCO2)c2c[nH]c3ccccc23)cc1 (centres undefined),inactive

row,Structure (SMILES),Potency
1,Cc1ccc(CNC(=O)C2CCCN2S(=O)(=O)c2ccc3c(c2)C(C)(C)C(=O)N3C)cc1 (centres undefined),1.47 µM (active)
2,Cn1c(-c2sc3cc(C(F)(F)F)cnc3c2-c2ccccc2)n[nH]c1=S,inactive
3,COc1cc(C)cc(CN2CCC(Cc3ccccc3)CC2)c1O,1.17 µM (active)
4,Cc1ccc(C(C)C)c(OCCSc2nc3ccccc3n2CC(=O)O)c1,13.1 µM (active)
5,COc1cc(NC(=O)CSC(=S)N2CCCC2)c(OC)cc1Cl,inactive
6,Cc1ccc(Cl)c(OCC(=O)NN2CCN(C)CC2)c1,inactive
7,COc1cc(C(=O)NCC(c2ccco2)N2CCCC2)ccc1OCc1ccccc1 (centres undefined),2.62 µM (active)
8,COc1cccc(C(=O)Nc2ccc(N3CCN(C(=O)c4ccco4)CC3)cc2)c1,inactive
9,C[C@@H](O)c1nc2ccccc2n1N,inactive
10,CC1C(=O)Nc2ccc(S(=O)(=O)N3CCN(c4ccccc4F)CC3)cc2NC1=O (centres undefined),inactive
11,Cc1ccc(NC(=O)N2CCC(c3nc4c(nnn4Cc4c(F)cccc4Cl)c(=O)[nH]3)CC2)cc1,9.28 µM (active)
12,COc1ccc(-c2nnc(SCC(=O)c3ccco3)n2-c2ccccc2)cc1,inactive
13,N#CC1(NC(=O)COC(=O)CSc2ccc(F)cc2)CCCCC1,inactive
14,CCOC(=O)c1ccccc1NC(=O)COC(=O)CCC(=O)N1CCOCC1,inactive
15,O=C(Nc1cccc2c1N(C(=O)c1ccco1)CCC2)c1ccco1,inactive
16,O=C(O)c1ccccc1CSc1nc2ccccc2s1,inactive
17,CCOCCCNC(=O)c1cn(CC(C)C)c(=O)c2c1c1ccccc1n2C,inactive
18,O=S(=O)(Nc1ccccc1Br)c1cccs1,inactive
19,Cc1cc(N2CCCC2)n2nc(C)c(-c3ccccc3)c2n1,inactive
20,COc1ccc(C2=NN(C(=O)c3ccccc3C(=O)O)C(c3ccccc3O)C2)cc1 (centres undefined),inactive
21,CC(C)C[C@H](NC(=O)C1CC(=O)N(c2ccc3c(c2)OCCO3)C1)C(=O)NC1CCCC1 (some centres undefined),inactive
22,CN(Cc1ccccc1)C(=O)CSc1nc2ccccc2[nH]1,inactive

row,Structure (SMILES),Potency
1,O=C(Nc1nc2ccc([N+](=O)[O-])cc2s1)c1ccc(S(=O)(=O)N2CCCc3ccccc32)cc1,inactive
2,CCCCn1c(N)c(N(CCC(C)C)C(=O)CC2OC(=O)c3ccccc32)c(=O)[nH]c1=O (centres undefined),4.65 µM (active)
3,Cc1nc(C(=O)N2CCCC(C(=O)c3ccc(Cl)cc3)C2)cs1 (centres undefined),inactive
4,CCc1nc(N2CCN(C(C)=O)CC2)c2c3c(sc2n1)CCCC3,inactive
5,Cc1ccc(C)c(N2CCN(C(=O)CCCCn3c(=O)[nH]c4ccccc4c3=O)CC2)c1,inactive
6,COc1cccc(/C=N/Nc2ccc(Cl)nn2)c1,inactive
7,Cc1ccc(N(C(=O)CC2NC(=O)NC2=O)C2(C(=O)NC3CCCC3)CCCCC2)cc1 (centres undefined),inactive
8,CCCC(C)C(=O)NCc1ccncc1 (centres undefined),inactive
9,Cc1ccc(C(CNC(=O)Nc2ccccc2)N2CCN(C)CC2)cc1 (centres undefined),inactive
10,COc1ccccc1OCc1ccc(C(=O)NC(C)c2ccccc2)o1 (centres undefined),inactive
11,COc1ccc(CN2CCNC(=O)C2CC(=O)NCc2cn[nH]c2-c2ccccc2)c(F)c1 (centres undefined),inactive
12,CN(C)c1ccc2c(=O)[nH][nH]c(=O)c2c1,inactive
13,O=C(Cc1cccs1)N(CC1CCCO1)C1(C(=O)NC2CCCCC2)CCCCC1 (centres undefined),inactive
14,O=[N+]([O-])c1ccc2c(c1)C(O)n1nc(-c3ccccc3)nc1S2 (centres undefined),inactive
15,CCn1c(CC(=O)Nc2ccccc2C)nnc1SCC(=O)NC1=NCCS1,inactive
16,Cn1c(-c2sccc2OCc2cccc(C(F)(F)F)c2)n[nH]c1=S,14.7 µM (active)
17,CCC(CC)C(=O)Nc1cccc(C(=O)N2CCCC2)c1,8.28 µM (active)
18,O=C(NCc1ccncc1)C1CCCN(S(=O)(=O)c2ccc(Br)cc2)C1 (centres undefined),inactive
19,C#CCOCCOCCOCCNc1nc(N2CCN(C(=O)[C@H](CCCCN)n3cc(CCC(=O)O)nn3)CC2)nc(N2CCN(C(=O)[C@H](CCCCN)n3cc(CC(C)O)nn3)CC2)n1 (some centres undefined),inactive
20,Cc1cccc(NC(=O)Nc2ccc3c(c2)OCO3)n1,inactive
21,COc1ccc(-c2nn(-c3ccccc3)cc2C(=O)Nc2nccs2)cc1OC,inactive
